From PubChem
Luc counter: Counterscreen for Luciferase (Kinase-Glo TM) Inhibition. Kinase-Glo luciferase, ATP luminescence, 8 min. Potency, µM (series often up to 38.3 µM), actives largely listed as inhibitors. 200,000 tested, 0.28% active. AID 1379, 2008; further: nearly all actives have a fitted effect of over 60% in size
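Compounds were added to a substrate mix at pH 7.2 (50 mM imidazole, 10 uM ATP, within the enzyme's linear range), followed by Kinase-Glo detection reagent; luminescence was measured after 8 minutes at ambient temperature.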
ELG1 genotoxic: qHTS screen for small molecules that induce genotoxicity in human embryonic kidney (HEK293T) cells expressing luciferase-tagged ELG1. Potency, µM (top dose mostly 46 µM), hits mostly activators. 330,000 tested, 1.3% active. HEK293T ELG1-luciferase reporter, luminescence, 16 h; further: nearly all actives have a fitted effect of over 60% in size
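16 hr compound incubation (37 °C, 5% CO2) of HEK293T cells carrying luciferase-tagged ELG1; luciferase then measured by ONE-Glo luminescence after 30 min at RT.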
Rab9 prom act: qHTS Assay for Rab9 Promoter Activators | 320,000 tested, 2.8% active | Huh7 Rab9 promoter-luciferase reporter, luminescence, 24 h | Potency, µM (titrated, usually from 9.22 µM), usual class: activators; further: nearly all actives have a fitted effect of over 60% in size
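Cells were plated at 1500 per well in reduced-serum medium with 10% FBS and left 2 h. Compound in DMSO was then added for 24 h at 37 °C. Reporter signal was read by luminescence after 10 min with luciferase detection reagent.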
NPC1 promoter act: qHTS Assay for NPC1 Promoter Activators. Huh7 NPC1 promoter luciferase reporter, 24 h. Potency, µM (doses to about 9.22 µM), most hits filed as activators. 320,000 tested, 2.4% active; further: nearly all actives have a fitted effect of over 60% in size
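Readout is luciferase luminescence, reflecting NPC1 promoter activation in stably transfected Huh7 cells after 24 h compound exposure at 37 °C in reduced-serum medium with 10% FBS.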
SMN2 splice up: qHTS Assay for Enhancers of SMN2 Splice Variant Expression | Potency, µM (doses to about 46.1 µM), hits mostly activators | 210,000 tested, 2.8% active | HEK293 SMN2-luciferase splicing reporter, luminescence, 30-36 h; further: nearly all actives have a fitted effect of over 55% in size
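qHTS luciferase splicing reporter: luminescence rises when SMN2 exon 7 is included in transfected HEK293 cells. Compound exposure lasted 30-36 h at 37C, with 4.5 mM final sodium butyrate as control, followed by a ONE-Glo read.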
FLuc modulator: qHTS profiling assay for firefly luciferase inhibitor/activator using purifed enzyme and Km concentrations of substrates (counterscreen for miR-21 project). Luciferin 4-monooxygenase (Photinus pyralis), P08659. purified FLuc, Km substrates, luminescence inhibition. Potency, µM (top dose mostly 57.5 µM), most hits filed as inhibitors. 360,000 tested, 6.9% active. AID 588342, 2011; further: nearly all actives have a fitted effect of over 55% in size
Target sequence (P08659 whole entry, looked up): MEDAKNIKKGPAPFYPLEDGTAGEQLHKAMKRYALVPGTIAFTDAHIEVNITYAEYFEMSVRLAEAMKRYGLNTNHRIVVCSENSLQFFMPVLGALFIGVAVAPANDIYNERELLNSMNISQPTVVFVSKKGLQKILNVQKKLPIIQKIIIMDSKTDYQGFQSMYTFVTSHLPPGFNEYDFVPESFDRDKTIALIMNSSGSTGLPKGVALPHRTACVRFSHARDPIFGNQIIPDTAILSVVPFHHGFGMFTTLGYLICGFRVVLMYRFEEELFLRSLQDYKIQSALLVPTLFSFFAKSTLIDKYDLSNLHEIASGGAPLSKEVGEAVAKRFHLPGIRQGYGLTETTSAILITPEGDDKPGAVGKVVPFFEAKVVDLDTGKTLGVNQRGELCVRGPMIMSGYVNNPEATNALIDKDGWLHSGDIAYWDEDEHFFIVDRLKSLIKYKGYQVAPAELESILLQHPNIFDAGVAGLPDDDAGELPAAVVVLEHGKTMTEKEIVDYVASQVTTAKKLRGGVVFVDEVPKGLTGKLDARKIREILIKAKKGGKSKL
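Biochemical qHTS of compounds, final roughly 60 µM downward over six points, against 10 nM purified firefly luciferase using Km concentrations of substrates (10 uM D-luciferin, 10 uM ATP) in Tris acetate pH 7.5 buffer; luminescence output.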
Numbers stand for hits; n = inactive; u = inconclusive; x = not tested or not shown; [ ] = another dose, or the depositor's remark. Sampled rows, rich in hits. Any-hit rate of the full collection: about 7.5%. The call rests on the fitted dose curve; in most records, active means well fitted curve in the direction sought with a large enough effect; inconclusive means small, poorly fitted or top-dose-only effect, or another doubt; inactive means no such curve, though single readings can be large; an effect the other way counts as inactive or inconclusive.

SMILES	Luc counter	ELG1 genotoxic	Rab9 prom act	NPC1 promoter act	SMN2 splice up	FLuc modulator
Cc1cc(C)c2c(n1)nn1c(C)c(CCC(=O)Nc3cccc(C)c3C)c(C)nc21	x	x	x	x	n	n
O=c1c2c(nc3cc(-c4cccc(Cl)c4)[nH]n13)CCC2	n	2.3µM	1.6µM	2µM	8.9µM	4.8µM
Clc1ccccc1-c1nnc(-c2cccnc2)o1	x	23µM	u	4µM	x	15µM
O=C(CCS(=O)(=O)c1cc(Br)cc2c1N(C(=O)C1CC1)CC2)NCc1ccc(Cl)cc1	x	x	x	x	n	n
O=C(Nc1ccc(NC(=O)C2CC2)cc1)c1ccco1	x	13µM	1.8µM	3.2µM	x	19µM
CCOc1cccc2cc(-c3nc(-c4ccccc4C)no3)c(=O)oc12	x	x	x	x	x	0.54µM
Cc1cc(C2=NNC(=NCCc3ccccc3)SC2)c(C)n1CC1CCCO1 (stereo not given)	n	n	u	n	n	15.1µM
NC(=S)N/N=C/c1ccc2cccc(OCc3ccccc3)c2n1	x	n	n	n	x	n
N#Cc1nc(-c2ccc(Cl)cc2)oc1NCC1CCCO1 (stereo not given)	n	u	u	n	u	21µM
O=C(NCCSc1ccccc1)c1ccccc1	n	u	2.5µM	2.5µM	11µM	u
COC(=O)CSc1ncccc1-c1nc2ccccc2[nH]1	n	u	n	n	n	13µM
Cc1ccc(NC(=O)C2CCN(S(=O)(=O)c3ccc4c(c3)CCCC(=O)N4)CC2)cc1N(C)C	x	n	n	n	x	n
CC12CCC(=O)N1C(C(=O)Nc1cc(S(=O)(=O)N3CCCCCC3)ccc1OCC(F)(F)F)CS2 (stereo not given)	x	n	n	n	x	n
CCC(Cn1nnc2ccccc2c1=O)NC(=O)Nc1cc(Cl)ccc1OC (stereo not given)	x	x	x	x	n	n
O=C(OCN1C(=O)c2ccccc2C1=O)c1cccc(OC(F)F)c1	x	n	n	n	x	n
CCC(C)NC(=O)Cn1c(=O)n(-c2ccc(C)c(C)c2)c(=O)c2c3c(sc21)CCCCC3 (stereo not given)	x	x	x	x	n	n
O=C(c1ccccc1)c1ccc2ccccc2n1	n	n	n	n	n	u
O=c1cc(-c2ccccc2Cl)oc2cc(O)cc(O)c12	n	n	n	n	n	27µM
CCn1c2c(c(=O)n3ncc(C(=O)N4CCN(c5ccc(Cl)cc5)CC4)c13)CN(Cc1ccc(OC)cc1)CC2	x	x	x	x	x	n
CC(=O)c1ccc(-c2ccc(-c3cc(=O)oc4c(C(C)C)ccc(C)c34)cc2)cc1	n	n	x	x	x	x
CS(=O)(=O)c1ccc2nc(NC(=O)c3ccccc3Br)sc2c1	x	u	u	2.8µM	x	9.5µM
Cc1c(/C=N/Nc2ccc(F)cc2)c(O)n(C)c(=O)c1C#N	n	n	n	n	x	23.9µM
O=C(Oc1cc2oc(=O)c3c(c2cc1Cl)CCCC3)c1cccs1	n	n	n	n	n	n
COc1ccccc1CNC(=O)C(=O)NCC(c1ccco1)S(=O)(=O)c1cccs1 (stereo not given)	x	x	x	x	x	n
COc1ccc2nc(/N=C/c3c(C)[nH]n(-c4ccc(C)cc4)c3=O)sc2c1	10µM	n	n	n	u	7.6µM
SMILES	Luc counter	ELG1 genotoxic	Rab9 prom act	NPC1 promoter act	SMN2 splice up	FLuc modulator
COC(=O)c1sc(NC(=S)NC(=O)c2ccccc2F)nc1C	n	u	1µM	u	n	8.5µM
COc1ccc(COC(=O)Oc2ccc(CNC(C)=O)cc2OC)c([N+](=O)[O-])c1	x	n	n	n	x	13.5µM
COc1ccc(NC(=O)c2cc3ccccc3o2)c(OC)c1	x	x	x	x	x	5.4µM
O=C(Nc1ccccn1)c1ccc(Cl)c(S(=O)(=O)N2CCc3ccccc32)c1	x	n	n	n	x	n
O=C(NCCc1nc(-c2ccccc2)cs1)c1ccc(Br)cc1	n	n	n	n	n[1.84 µM]	15µM
OCCn1c(-c2ccc(F)cc2)csc1=Nc1ccccc1	n	u	n	n	n	u
Nc1nccc(/C=C/c2ccc(Cl)cc2)n1	x	u	2.24µM	1.78µM	x	6.01µM
O=C(NC(=S)NC1CCCC1)c1ccccc1	x	u	u	u	x	16.9µM
CCC(=O)Nc1ccc(NC(=O)c2cc3ccccc3o2)c(OC)c1	x	u	4µM	2.5µM	x	u
O=C(Nc1nc2cc3c(cc2s1)OCCO3)c1ccc(N2C(=O)CCC2=O)cc1	x	n	n	u	x	u
Cc1ccc(NC(=O)COc2cccc(/C=C3\SC(=S)N(CCC(=O)O)C3=O)c2)cc1Cl	x	n	u	n	x	u
COc1cccc(Nc2nc3ccccc3nc2NS(=O)(=O)c2ccc(NC(C)=O)cc2)c1	x	n	n	n	x	23.9µM
O=C(COc1ccc(Cl)cc1)Nc1ccc2[nH]ncc2c1	x	n	n	n	x	n
COc1cc(C(=O)N/N=C(\C)c2ccc3c(c2)OCO3)cc(OC)c1OC	n	n	n	n	n	n
Cc1cc(C(=O)Nc2ccc3ccccc3c2)c(C)o1	x	0.651µM	3.55µM	1.41µM	x	1.35µM
Cc1cccc(C(=O)NCC(=O)OCC(=O)c2cc(C)n(CC3CCCO3)c2C)c1 (stereo not given)	n	u	n	n	n	21.3µM
O=C(Nc1cccc(Cl)c1)c1cnccn1	x	n	n	n	x	n
Cc1ccc(-c2cc(C(=O)N3CC(C)OC(C)C3)c3ccccc3n2)o1 (stereo not given)	x	n	n	n	x	11µM
COc1ccccc1-n1cnnc1SCc1csc(-c2ccccc2)n1	n	n	n	n	n	n
CC1(c2ccccc2)NC(=O)N(CC(=O)Nc2cccc(/C=C/c3ccccn3)c2)C1=O (stereo not given)	x	n	n	n	x	19µM
COc1ccc(C(=O)c2sc3nc(-c4ccc(F)cc4)ccc3c2N)cc1	x	x	x	x	n	n
O=C(CSC(=S)N1CCCC1)c1ccccc1	x	0.58µM	0.4µM	0.63µM	x	1.1µM
Cc1cc(C(=O)CN2CCN(CC(=O)Nc3ccc(F)cc3)CC2)c(C)n1C1CC1	x	n	n	n	x	x
Cn1c(Cc2cccs2)nnc1SCC(=O)Nc1ccc(C(N)=O)cc1	x	n	n	n	x	n
CCOC(=O)N/N=C/c1ccc(N(CC)CC)cc1O	n	u	n	n	u	24µM
Cc1nn(C)c(C)c1CCNC(=O)Nc1cccc(Cl)c1C	x	x	x	x	x	n
CC[C@@H]1C/C=C\Cc2ccccc2[C@H](C(=O)C[C@H](O)CC(C)=O)OC1=O	x	n	x	x	x	x
COc1cccc(CNc2ccc3c(c2)ncn3C(C)C)c1OC	n	n	3.98µM	3.98µM	u	16.9µM
COc1ccc(C(=O)NCC(=O)OCC(=O)Nc2cc([N+](=O)[O-])ccc2F)cc1	n	n	n	n	n	23.9µM
CN(C)c1ccc(N/C=C/C(=O)C(C)(C)C)cc1	n	u	n	n	n	5.4µM
